# The full data set covers some 7,900 targets. This sample favours those with a hit. About 0.6% of all pairs of compound and target were hits. Unmarked numbers belong to inactive results.
# Assays:
# Experiment in all cases: log2 fold change, soluble protein after heating vs DMSO (PISA); higher = thermal stabilisation; K562 cells, 10 uM, 30 min; active = over 0.2 and 3.5 SD of the protein, either way, in both replicates (recomputed)
# saracatinib = compound: CN1CCN(CCOc2cc(OC3CCOCC3)c3c(Nc4c(Cl)ccc5c4OCO5)ncnc3c2)CC1 [saracatinib]
# In short: (§1)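 K562 cells at 2×10^6 cells/mL were treated with 10 μM compound for 30 min. Aliquots were heated for 3 min across 48°C-58°C, pooled, and extracted in PBS with 0.5% NP-40 at 4°C; soluble protein was the supernatant after 21,000xg for 90 min. Soluble protein was quantified by TMTpro 16plex LC-MS/MS with channel sums equalised, and reported as log2 fold change in thermal stability against DMSO controls, with values from duplicates.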
# sotrastaurin = compound: CN1CCN(c2nc(C3=C(c4c[nH]c5ccccc45)C(=O)NC3=O)c3ccccc3n2)CC1 [sotrastaurin]
# In short: as §1
# alvocidib = compound: CN1CC[C@H](c2c(O)cc(O)c3c(=O)cc(-c4ccccc4Cl)oc23)[C@H](O)C1 [alvocidib]
# In short: as §1
# Tubastatin A = compound: CN1CCc2c(c3ccccc3n2Cc2ccc(C(=O)NO)cc2)C1 [Tubastatin A]
# In short: as §1
# [1] = compound: CNC(=O)C1=CC=CC=C1NC2=NC(=NC=C2Cl)NC3=C(C=C(C=C3)N4CCOCC4)OC
# In short: as §1
# defactinib = compound: CNC(=O)c1ccc(Nc2ncc(C(F)(F)F)c(NCc3nccnc3N(C)S(C)(=O)=O)n2)cc1 [defactinib]
# In short: as §1
# rucaparib = compound: CNCc1ccc(-c2[nH]c3cc(F)cc4c3c2CCNC4=O)cc1 [rucaparib]
# In short: as §1
# [2] = compound: CNc1nc(-c2ccc3c(N)n[nH]c3c2)cc(N2C[C@@H](C(=O)NC3CCCCC3)CC[C@H]2C)n1
# In short: as §1
# encorafenib = compound: COC(=O)N[C@@H](C)CNc1nccc(-c2cn(C(C)C)nc2-c2cc(Cl)cc(NS(C)(=O)=O)c2F)n1 [encorafenib]
# In short: as §1
# [3] = compound: COC(=O)[C@H](CCSC)NC(=O)C1=C(C=C(C=C1)NC[C@H](CS)N)C2=CC=CC=C2
# In short: as §1
# [4] = compound: COC1=CC=C(C=C1)CN2C=CC3=C2C=C(C=C3)C(=O)NO
# In short: as §1
# filanesib = compound: CON(C)C(=O)N1N=C(c2cc(F)ccc2F)S[C@@]1(CCCN)c1ccccc1 [filanesib]
# In short: as §1
# zotarolimus = compound: CO[C@H]1C[C@@H]2CC[C@@H](C)[C@@](O)(O2)C(=O)C(=O)N2CCCC[C@H]2C(=O)O[C@H]([C@H](C)C[C@@H]2CC[C@H](n3cnnn3)[C@H](OC)C2)CC(=O)[C@H](C)/C=C(\C)[C@@H](O)[C@@H](OC)C(=O)[C@H](C)C[C@H](C)/C=C/C=C/C=C/1C [zotarolimus]
# In short: as §1
# idasanutlin = compound: COc1cc(C(=O)O)ccc1NC(=O)[C@@H]1N[C@@H](CC(C)(C)C)[C@](C#N)(c2ccc(Cl)cc2F)[C@H]1c1cccc(Cl)c1F [idasanutlin]
# In short: as §1
# alisertib = compound: COc1cc(Nc2ncc3c(n2)-c2ccc(Cl)cc2C(c2c(F)cccc2OC)=NC3)ccc1C(=O)O [alisertib]
# In short: as §1
# [5] = compound: COc1cc2nc(-c3cc(F)ccc3O)nc(N[C@@H]3CNC[C@H]3C(C)(C)O)c2cc1OC
# In short: as §1
# gefitinib = compound: COc1cc2ncnc(Nc3ccc(F)c(Cl)c3)c2cc1OCCCN1CCOCC1 [gefitinib]
# In short: as §1
# [6] = compound: COc1cccc2cc(-c3nc([C@H]4CC[C@H](C(=O)O)CC4)n4ncnc(N)c34)[nH]c12
# In short: as §1
# lapatinib = compound: CS(=O)(=O)CCNCc1ccc(-c2ccc3ncnc(Nc4ccc(OCc5cccc(F)c5)c(Cl)c4)c3c2)o1 [lapatinib]
# In short: as §1
# pictilisib = compound: CS(=O)(=O)N1CCN(Cc2cc3nc(-c4cccc5[nH]ncc45)nc(N4CCOCC4)c3s2)CC1 [pictilisib]
# In short: as §1
# Chain of UniProt Q9NYB0 (Q9NYB0 whole entry, looked up): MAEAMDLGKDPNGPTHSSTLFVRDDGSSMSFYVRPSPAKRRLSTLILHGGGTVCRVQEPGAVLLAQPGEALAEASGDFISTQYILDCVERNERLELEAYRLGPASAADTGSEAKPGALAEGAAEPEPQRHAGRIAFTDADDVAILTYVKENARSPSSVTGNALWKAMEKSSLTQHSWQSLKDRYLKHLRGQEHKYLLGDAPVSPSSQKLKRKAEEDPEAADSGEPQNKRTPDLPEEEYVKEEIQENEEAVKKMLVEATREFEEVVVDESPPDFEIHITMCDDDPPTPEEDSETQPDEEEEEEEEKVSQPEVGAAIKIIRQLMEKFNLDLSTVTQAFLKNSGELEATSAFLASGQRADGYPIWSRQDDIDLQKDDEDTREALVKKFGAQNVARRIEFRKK
# Chain of UniProt Q9P2P6 (Q9P2P6 whole entry, looked up): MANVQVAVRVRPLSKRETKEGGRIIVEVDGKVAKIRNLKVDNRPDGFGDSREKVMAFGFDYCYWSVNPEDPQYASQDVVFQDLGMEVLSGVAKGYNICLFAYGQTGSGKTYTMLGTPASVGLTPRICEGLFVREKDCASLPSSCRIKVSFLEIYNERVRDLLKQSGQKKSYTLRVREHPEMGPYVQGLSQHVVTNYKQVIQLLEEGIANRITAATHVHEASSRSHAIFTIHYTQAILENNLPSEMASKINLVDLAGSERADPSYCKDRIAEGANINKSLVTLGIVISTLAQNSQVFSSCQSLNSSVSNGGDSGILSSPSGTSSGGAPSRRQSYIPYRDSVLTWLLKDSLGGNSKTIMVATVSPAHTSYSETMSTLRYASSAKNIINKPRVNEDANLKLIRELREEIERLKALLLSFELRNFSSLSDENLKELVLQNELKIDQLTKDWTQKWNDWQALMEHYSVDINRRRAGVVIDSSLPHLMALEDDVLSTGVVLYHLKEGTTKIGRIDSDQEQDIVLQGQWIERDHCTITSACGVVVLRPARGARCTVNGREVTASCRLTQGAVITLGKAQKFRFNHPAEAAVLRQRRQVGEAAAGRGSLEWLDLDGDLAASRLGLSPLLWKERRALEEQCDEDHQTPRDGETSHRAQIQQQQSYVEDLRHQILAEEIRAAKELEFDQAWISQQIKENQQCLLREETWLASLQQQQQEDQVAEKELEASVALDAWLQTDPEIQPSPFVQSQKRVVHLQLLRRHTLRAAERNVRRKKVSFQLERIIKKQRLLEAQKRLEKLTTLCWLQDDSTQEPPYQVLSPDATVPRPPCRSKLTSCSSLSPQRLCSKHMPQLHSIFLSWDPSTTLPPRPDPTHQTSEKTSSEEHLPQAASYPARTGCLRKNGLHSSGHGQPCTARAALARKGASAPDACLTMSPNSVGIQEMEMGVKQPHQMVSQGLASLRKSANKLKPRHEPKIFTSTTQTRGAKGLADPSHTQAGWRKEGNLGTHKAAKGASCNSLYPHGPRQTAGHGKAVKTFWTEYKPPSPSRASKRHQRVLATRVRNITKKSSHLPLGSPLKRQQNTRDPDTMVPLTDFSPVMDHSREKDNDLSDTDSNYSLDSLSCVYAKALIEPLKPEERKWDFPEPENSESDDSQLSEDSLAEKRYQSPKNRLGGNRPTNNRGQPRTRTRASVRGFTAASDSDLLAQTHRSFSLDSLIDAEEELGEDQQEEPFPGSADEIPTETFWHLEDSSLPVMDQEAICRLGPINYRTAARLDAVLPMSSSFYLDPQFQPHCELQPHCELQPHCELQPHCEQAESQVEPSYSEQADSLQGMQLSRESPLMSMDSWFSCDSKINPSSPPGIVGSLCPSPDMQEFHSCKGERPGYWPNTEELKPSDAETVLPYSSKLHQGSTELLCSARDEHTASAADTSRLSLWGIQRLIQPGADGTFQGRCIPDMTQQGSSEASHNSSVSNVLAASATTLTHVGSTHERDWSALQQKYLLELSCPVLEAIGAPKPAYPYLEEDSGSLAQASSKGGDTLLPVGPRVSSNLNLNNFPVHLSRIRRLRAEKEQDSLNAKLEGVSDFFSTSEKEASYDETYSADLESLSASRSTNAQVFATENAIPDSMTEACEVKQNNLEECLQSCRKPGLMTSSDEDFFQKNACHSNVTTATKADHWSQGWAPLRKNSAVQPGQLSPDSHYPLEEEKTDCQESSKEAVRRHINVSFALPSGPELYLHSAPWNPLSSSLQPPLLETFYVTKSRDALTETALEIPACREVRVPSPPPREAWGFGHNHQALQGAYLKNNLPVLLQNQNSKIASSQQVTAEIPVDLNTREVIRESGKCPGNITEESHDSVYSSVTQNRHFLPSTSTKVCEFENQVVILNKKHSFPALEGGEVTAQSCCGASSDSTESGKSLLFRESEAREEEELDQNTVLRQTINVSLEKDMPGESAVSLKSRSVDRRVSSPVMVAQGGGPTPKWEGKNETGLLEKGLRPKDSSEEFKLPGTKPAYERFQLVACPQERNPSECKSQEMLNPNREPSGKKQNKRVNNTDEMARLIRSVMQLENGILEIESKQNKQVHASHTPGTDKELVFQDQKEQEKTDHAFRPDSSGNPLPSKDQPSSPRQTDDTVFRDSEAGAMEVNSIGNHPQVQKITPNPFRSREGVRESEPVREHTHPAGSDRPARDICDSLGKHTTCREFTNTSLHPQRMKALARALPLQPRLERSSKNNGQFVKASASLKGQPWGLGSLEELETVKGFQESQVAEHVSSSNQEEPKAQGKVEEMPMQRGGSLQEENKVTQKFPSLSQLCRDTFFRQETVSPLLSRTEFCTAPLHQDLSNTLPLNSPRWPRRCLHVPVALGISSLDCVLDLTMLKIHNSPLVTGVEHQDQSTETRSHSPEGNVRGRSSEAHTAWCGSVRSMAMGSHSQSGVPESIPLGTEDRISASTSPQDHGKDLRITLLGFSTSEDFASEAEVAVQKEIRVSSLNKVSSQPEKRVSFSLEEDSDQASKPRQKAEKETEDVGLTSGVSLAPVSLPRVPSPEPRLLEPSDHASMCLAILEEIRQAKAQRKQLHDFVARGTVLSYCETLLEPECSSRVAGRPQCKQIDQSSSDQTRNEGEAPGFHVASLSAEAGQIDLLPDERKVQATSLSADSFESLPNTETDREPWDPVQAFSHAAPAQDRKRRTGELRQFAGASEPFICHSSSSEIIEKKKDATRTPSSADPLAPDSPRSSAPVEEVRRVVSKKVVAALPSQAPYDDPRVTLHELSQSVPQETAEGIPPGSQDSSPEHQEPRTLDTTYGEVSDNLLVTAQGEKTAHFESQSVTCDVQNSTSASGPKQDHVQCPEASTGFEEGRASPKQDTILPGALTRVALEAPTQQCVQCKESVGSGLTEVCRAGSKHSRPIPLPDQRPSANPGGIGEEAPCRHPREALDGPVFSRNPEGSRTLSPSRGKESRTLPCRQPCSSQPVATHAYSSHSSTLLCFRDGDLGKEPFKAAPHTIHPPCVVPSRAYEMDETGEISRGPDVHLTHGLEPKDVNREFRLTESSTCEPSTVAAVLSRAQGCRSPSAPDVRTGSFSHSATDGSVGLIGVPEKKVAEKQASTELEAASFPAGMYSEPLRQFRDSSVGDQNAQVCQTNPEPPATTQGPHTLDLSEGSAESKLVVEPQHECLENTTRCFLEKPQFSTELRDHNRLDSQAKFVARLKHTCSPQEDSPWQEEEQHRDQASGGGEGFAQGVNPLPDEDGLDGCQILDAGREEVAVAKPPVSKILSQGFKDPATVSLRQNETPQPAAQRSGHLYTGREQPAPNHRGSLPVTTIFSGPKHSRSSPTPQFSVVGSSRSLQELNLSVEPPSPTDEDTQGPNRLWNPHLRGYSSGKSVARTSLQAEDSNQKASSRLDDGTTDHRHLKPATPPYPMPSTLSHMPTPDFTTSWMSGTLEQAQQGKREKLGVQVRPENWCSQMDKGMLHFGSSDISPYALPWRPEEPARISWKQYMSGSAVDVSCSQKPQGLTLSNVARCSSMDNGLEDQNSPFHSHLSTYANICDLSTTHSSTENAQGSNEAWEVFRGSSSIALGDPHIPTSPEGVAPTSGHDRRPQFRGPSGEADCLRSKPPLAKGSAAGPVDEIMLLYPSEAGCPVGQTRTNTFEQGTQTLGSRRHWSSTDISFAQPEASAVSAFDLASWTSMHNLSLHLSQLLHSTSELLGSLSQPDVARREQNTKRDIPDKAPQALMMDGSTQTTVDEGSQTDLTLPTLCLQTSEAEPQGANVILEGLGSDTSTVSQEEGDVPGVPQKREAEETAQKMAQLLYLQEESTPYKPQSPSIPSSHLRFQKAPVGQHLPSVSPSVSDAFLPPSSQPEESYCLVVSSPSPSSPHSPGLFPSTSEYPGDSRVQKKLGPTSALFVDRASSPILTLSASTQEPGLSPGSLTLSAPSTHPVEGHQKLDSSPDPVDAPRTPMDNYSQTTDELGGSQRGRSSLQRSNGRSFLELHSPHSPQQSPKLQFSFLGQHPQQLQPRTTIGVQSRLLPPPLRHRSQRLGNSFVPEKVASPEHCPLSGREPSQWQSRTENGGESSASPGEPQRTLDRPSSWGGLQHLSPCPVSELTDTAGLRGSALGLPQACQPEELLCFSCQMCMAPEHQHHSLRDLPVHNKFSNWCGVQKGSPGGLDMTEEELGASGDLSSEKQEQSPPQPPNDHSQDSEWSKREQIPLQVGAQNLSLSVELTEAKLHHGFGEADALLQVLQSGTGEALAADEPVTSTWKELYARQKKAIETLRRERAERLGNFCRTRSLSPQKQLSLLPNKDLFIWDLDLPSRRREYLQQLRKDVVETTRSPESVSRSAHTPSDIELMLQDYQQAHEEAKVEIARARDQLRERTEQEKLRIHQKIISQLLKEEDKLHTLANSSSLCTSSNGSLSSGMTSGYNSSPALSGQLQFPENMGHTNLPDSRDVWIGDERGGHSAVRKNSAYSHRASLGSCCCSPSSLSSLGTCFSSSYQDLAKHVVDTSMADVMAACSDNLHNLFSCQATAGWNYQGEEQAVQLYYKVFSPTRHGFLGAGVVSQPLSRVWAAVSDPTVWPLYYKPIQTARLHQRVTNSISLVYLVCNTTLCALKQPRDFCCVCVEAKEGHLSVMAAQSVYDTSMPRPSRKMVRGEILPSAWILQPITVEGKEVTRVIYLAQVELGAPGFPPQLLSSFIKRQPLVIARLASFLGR
Target,log2 fold change (saracatinib),log2 fold change (sotrastaurin),log2 fold change (alvocidib),log2 fold change (Tubastatin A),log2 fold change [1],log2 fold change (defactinib),log2 fold change (rucaparib),log2 fold change [2],log2 fold change (encorafenib),log2 fold change [3],log2 fold change [4],log2 fold change (filanesib),log2 fold change (zotarolimus),log2 fold change (idasanutlin),log2 fold change (alisertib),log2 fold change [5],log2 fold change (gefitinib),log2 fold change [6],log2 fold change (lapatinib),log2 fold change (pictilisib)
SPG21 (UniProt Q9NZD8),0.007,-0.005,-0.097,0.016,-0.015,-0.134,0.089,0.211,-0.022,0.01,-0.026,0,0.063,0.03,-0.084,0.174,0.226,0.011,0.072,0.064
TBC1D24 (UniProt Q9ULP9),-0.025,-0.016,-0.379 (active),-0.044,-0.075,-0.106,-0.148,0.077,-0.011,-0.005,0.032,-0.145,0.006,-0.127,-0.102,-0.028,0.007,0.05,0.032,-0.082
SMARCA5 (UniProt O60264),-0.084,-0.235,-0.193,0.082,0.038,-0.145,0.035,0.065,0.116,0.01,0.047,0.047,0.043,0.059,-0.064,-0.049,0.073,-0.144,-0.017,0.004
TERF2IP (UniProt Q9NYB0),0.038,-0.065,-0.106,0.128,0.008,-0.195,-0.052,-0.016,-0.011,-0.007,-0.034,0.052,0.045,0.025,-0.032,-0.119,0.013,0.025,-0.008,-0.036
STK11IP (UniProt Q8N1F8),0.001,-0.138,-0.184,0.084,0.097,-0.074,0.1,-0.039,0.265,0.007,-0.029,0.042,0.195,0.044,-0.131,-0.172,-0.072,-0.139,-0.088,0.117
TM9SF2 (UniProt Q99805),0.038,-0.01,-0.039,-0.001,0.005,0.006,0.015,-0.031,0.001,-0.069,-0.06,-0.073,0.043,-0.103,-0.01,-0.061,0.009,0.007,0.011,0.085
ST3GAL2 (UniProt Q16842),-0.103,0.036,-0.017,0.107,0.129,-0.02,0.093,0.138,0.06,-0.136,0.087,0.124,0.092,0.075,-0.134,0.1,0.187,-0.043,0.17,0.102
SNX5 (UniProt Q9Y5X3),0,-0.006,-0.061,-0.013,-0.117,-0.014,-0.054,0.012,0.03,0.006,-0.06,-0.172,0.015,-0.015,-0.012,-0.066,-0.136,0.008,0.01,-0.085
SPTBN1 (UniProt Q01082),-0.019,-0.224 (active),-0.03,0.042,0.048,-0.125,0.084,-0.047,0.064,-0.057,-0.037,0.102,0.045,0.053,-0.073,0.02,0.084,-0.076,0.031,0.007
SRSF10 (UniProt O75494),-0.002,0.041,0.338,-0.009,-0.053,0.233,0.314,0.068,0.133,0.14,-0.102,0.424,-0.157,0.388,-0.099,-0.169,-0.009,-0.056,0.101,-0.042
SLC38A9 (UniProt Q8NBW4),0.053,-0.184,-0.024,-0.05,0.025,-0.038,-0.048,-0.073,-0.001,0.001,0.033,0.064,-0.012,-0.004,0,0.053,-0.012,0.121,-0.065,-0.027
SNRNP27 (UniProt Q8WVK2),-0.071,0.048,0.062,-0.023,-0.036,0.015,0.049,-0.09,-0.061,0.097,-0.075,0.03,-0.156,0.121,-0.003,-0.015,-0.011,0.135,0.005,-0.009
SOAT1 (UniProt P35610),0.026,-0.06,-0.02,-0.057,0.186,-0.053,-0.064,0.014,0.122,0.111,0,-0.1,0.363 (active),-0.184,-0.02,-0.118,0.137,0.045,0.068,0.067
STARD9 (UniProt Q9P2P6),0.051,-0.316,-0.337,0.122,-0.344,0.144,-0.005,0.103,0.048,-0.03,-0.037,-0.028,0.098,-0.035,0.096,0.058,-0.132,-0.185,0.154,0.008
STAT5A (UniProt P42229),-0.093,-0.14,-0.151,0.088,-0.001,-0.273,0.006,0.054,0.088,-0.059,0.034,0.018,0.094,0.032,-0.056,0.009,0.047,-0.128,0,-0.096

# — the supplement of paper PMC10849652
